This is part of a sample that, as a whole, favours compounds with a hit. Of some 79,000 tested, about 15% had one in any assay. Calls of active or inactive are those of the source. No stated cut-off is given here; in the data, active means growth inhibition above about 70%; inactive means the rest.
Columns and labels:
[1] = NCI Yeast Anticancer Drug Screen. Data for the rad50 strain (AID 155);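 further: 0% = growth of vehicle-only cultures of the same strain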; details: S. cerevisiae rad50 strain growth inhibition; at 50.0 µM; hits give high values
In short: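 DNA repair mutant yeast, compound exposure, growth read-out; inhibition is taken relative to vehicle.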

[2] = NCI Yeast Anticancer Drug Screen. Data for the mec2-1 strain (AID 157); details: S. cerevisiae mec2-1 strain, at 50.0 µM, hits give high values
In short: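 Yeast mec2-1 mutant treated with compound. Readout: growth inhibition vs vehicle controls.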

[3] = NCI Yeast Anticancer Drug Screen. Data for the sgs1 mgt1 strain (AID 161);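 further: 0% = growth of cultures given vehicle only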; details: S. cerevisiae sgs1 mgt1 strain, at 50.0 µM, hits give high values
In short: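 Genetically altered yeast, compound exposure, growth inhibition relative to vehicle.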

[4] = NCI Yeast Anticancer Drug Screen. Data for the cln2 rad14 strain (AID 165);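 further: 0% = growth equal to vehicle treated cultures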; details: S. cerevisiae cln2 rad14 strain, at 50.0 µM, hits give high values
In short: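 cln2 rad14 yeast strain; compound exposure; growth inhibition read vs vehicle controls.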

[5] = NCI Yeast Anticancer Drug Screen. Data for the bub3 strain (AID 167); details: S. cerevisiae bub3 mutant strain, at 50.0 µM, hits give high values
In short: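 In this screen, a yeast mutant lacking normal mitotic checkpoint function is challenged with compound. Relative growth versus vehicle gives the inhibition value.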

[6] = NCI Yeast Anticancer Drug Screen. Data for the mlh1 rad18 strain (AID 175); details: S. cerevisiae mlh1 rad18 strain growth inhibition; at 50.0 µM; hits give high values
In short: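 Yeast w/ defined DNA-repair lesions; compound exposure; growth vs vehicle controls → % inhibition.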

Measured: growth inhibition

c1ccc(C2=NN3CN(N2)c2ccccc2OCCCOc2ccccc23)cc1
inactive: [1] -25.2% | [2] 2.05% | [3] -5.55% | [4] 12.8% | [5] 18.3% | [6] 6.25%

O=C(OCOC(=O)N1CCOCC1)N1CCOCC1
inactive: [1] 2.3% | [2] -7.25% | [3] 1% | [4] 17.6% | [5] -1.9% | [6] -5.2%

CCOc1ccc(-n2c(O)c(N=Nc3ccccc3OC)c(=O)n(-c3ccc(OC)cc3)c2=S)cc1
inactive: [1] 18.4% | [2] -7.9% | [3] -10.3% | [4] -10.4% | [5] -4.8% | [6] 7.05%

CCOC(=O)CCC(NC(=O)c1ccc(N(C)C=O)cc1)C(=O)OCC (configuration not stated)
inactive: [1] 10.9% | [2] -6.8% | [3] -0.55% | [4] -6.8% | [5] 6.45% | [6] 12.3%

CN1C(CC(=O)c2ccccc2)CCCC1CC(O)c1ccccc1 (configuration not stated)
inactive: [1] 13.9% | [2] 2.25% | [3] 25.4% | [4] 40.4% | [5] -2.4% | [6] 36.1%

Cc1ccc(C)c(N=C2NC(=O)C(CC(=O)Nc3ccc(Cl)cc3Cl)S2)c1 (configuration not stated)
inactive: [1] -7.5% | [2] 2.75% | [3] -9.65% | [4] 24.7% | [5] -10.9% | [6] -32.6%

O=CC(O)C(O)C(O)C(O)COC1OC(CO)C(O)C(O)C1O (configuration not stated)
inactive: [1] 22.6% | [2] -11.7% | [3] 21.2% | [4] 8% | [5] 23% | [6] 11.1%

CCCCCCCC#CC1(CCCC)Sc2ccccc2N1C (configuration not stated)
inactive: [1] 15.3% | [2] 6.15% | [3] 0.75% | [4] 8.05% | [5] 6.35% | [6] 19.8%

CC(C)Cc1[nH]nc2c1C(=O)C(Nc1ccccc1)=CC2=O
inactive: [1] 22.5% | [2] 25.3% | [3] 12.6% | [4] -7.65% | [5] 2.75% | [6] 23.4%

N#Cc1ccc(/C=N\NC(=O)CCSCCC(=O)N/N=C/c2ccc(C#N)cc2)cc1
inactive: [1] 13.2% | [2] 24.9% | [3] 7.65% | [4] 18.4% | [5] 13.1% | [6] 7.45%

c1ccc(CCNCc2ccc(CNCCc3ccccc3)cc2)cc1
inactive: [1] -5.75% | [2] -23.9% | [3] -12.2% | [4] 5.05% | [5] -0.25% | [6] 3.45%

CN(C)C(=O)C1CCC(=O)N1 (configuration not stated)
inactive: [1] 3.1% | [2] 10.6% | [3] 6.6% | [4] -4.95% | [5] 10.6% | [6] -0.3%

Cc1cc(=O)c2cc([N+](=O)[O-])ccc2[nH]1
inactive: [1] 6.05% | [2] 6.35% | [3] -9.7% | [4] -5.95% | [5] 5.85% | [6] -2.65%

CC1CNC(=S)SSC(=S)N1 (configuration not stated)
inactive: [1] 35.8% | [2] 26.5% | [3] 20.9% | [4] 32.7% | [5] 14.1% | [6] 27.7%

O=c1c2ccccc2[nH]c2ccc(O)cc12
inactive: [1] 1.45% | [2] -7.95% | [3] 4.8% | [4] -3.25% | [5] 3.2% | [6] 16.4%

O=S(=O)(c1ccc(OCCOc2ccc(S(=O)(=O)N3CCOCC3)cc2)cc1)N1CCOCC1
inactive: [1] 0.55% | [2] 7.75% | [3] 12.6% | [4] -15.4% | [5] 2.95% | [6] -14%

CC(C)=CCC/C(C)=C/CNc1ncnc2c1ncn2C1OC(CO)C(O)C1O (configuration not stated)
inactive: [1] -4.3% | [2] 13.7% | [3] 6.6% | [4] -37% | [5] 12.9% | [6] 27.6%

COC(=O)NC1(NC(=O)OC)NC(=O)c2cc(OC)c(OC)c(OC)c2N1
inactive: [1] 17.1% | [2] 8.45% | [3] 10.8% | [4] -10.8% | [5] -12.3% | [6] 3.85%

CCCCCCNC(=O)CCC(NC(=O)c1ccc(N(C)Cc2cnc3nc(N)nc(N)c3n2)cc1)C(=O)NCCCCCC (configuration not stated)
inactive: [1] 18.2% | [2] 17.1% | [3] 19.1% | [4] 19.9% | [5] 25.4% | [6] 28.2%

CC(C)CC(C)OB(OC(C)CC(C)C)OC(C)CC(C)C (configuration not stated)
inactive: [1] -11.2% | [2] -24.1% | [3] -4.3% | [4] -16.9% | [5] 0.7% | [6] -14.6%

C=CCC(=O)OCc1cc2c(cc1Br)OCO2
inactive: [1] -26.8% | [2] -17.2% | [3] -8.35% | [4] -10.6% | [5] 54.5% | [6] 5.85%

CC(C)C1CCC2(CC1)CCN(CCCN(C)C)CC2
inactive: [1] -4.65% | [2] 25.3% | [3] 9.15% | [4] -23.6% | [5] 7.25% | [6] -7.65%

CCOC(=O)c1cnc(N)nc1N
inactive: [1] 6.35% | [2] -16.1% | [3] -6.3% | [4] -88.3% | [5] -8.3% | [6] 24.1%

O=C(O)C1CSC(c2cccs2)N1 (configuration not stated)
inactive: [1] -19.2% | [2] -46.5% | [3] -4.4% | [4] 1.4% | [5] -32.2% | [6] -8.1%

BrCC1=CC(c2ccccc2)(c2ccccc2)c2ccccc21
active: [1] 96.2% | [2] 97% | [3] 97.3% | [4] 94.3% | [5] 96.2% | [6] 96.1%

Cc1cc(N=Cc2c(CO)cnc(C)c2O)c(N=Cc2c(CO)cnc(C)c2O)cc1C.[Zn]
inactive: [1] 5.9% | [2] -8% | [3] 5.6% | [4] -3.15% | [5] -2.1% | [6] 0.9%

N#C/C(=N\NC(=O)c1ccncc1)c1ccc(Cl)cc1
inactive: [1] -3% | [2] 3.6% | [3] 3.75% | [4] -30.2% | [5] -9.75% | [6] 4.65%

Cc1c([O-])[n+]2cccc3ccn(c1=O)c32
inactive: [1] -28.7% | [2] -13.6% | [3] -16.7% | [4] -11.1% | [5] -2.4% | [6] 12.1%

C/C=C/C=C\C(=O)C1c2cccc(O)c2C(=O)c2c(O)cc(C)cc21 (configuration not stated)
inactive: [1] 40.4% | [2] 20.9% | [3] 12.3% | [4] 29.6% | [5] 37.5% | [6] 34.1%

Cc1cccc(C)c1NC(=O)C(=O)Cc1nc2ccccc2s1
inactive: [1] -12.1% | [2] -0.45% | [3] -9.25% | [4] -4.45% | [5] -30.5% | [6] -6.8%

C=CC(=NC(C)(C)C)Nc1ccc(Cl)cc1
inactive: [1] -13% | [2] -6.8% | [3] -36.2% | [4] -14.6% | [5] -19.2% | [6] 3.4%

CCCOCC(O)CNCCNCC(O)COCCC (configuration not stated)
inactive: [1] 4.1% | [2] -2.7% | [3] 8.15% | [4] -34.5% | [5] -3.65% | [6] 7.3%

O=c1cc(Cl)ncn1C1OC(CO)C(O)C1O (configuration not stated)
inactive: [1] -17% | [2] -21.1% | [3] -27.6% | [4] -14.3% | [5] -27.6% | [6] -25.3%

Nc1ccc(C(C(=O)O)c2ccccc2)cc1Cl (configuration not stated)
inactive: [1] 22.6% | [2] -9% | [3] 20.9% | [4] -1.55% | [5] 12.3% | [6] 5.65%

Nc1nc(N)c2c(Cl)c(CNc3ccc(C(=O)NC(CC(=O)O)CC(=O)O)cc3)ccc2n1
inactive: [1] 19% | [2] 9.65% | [3] 22.2% | [4] -1.35% | [5] -4.05% | [6] 14.4%

O/N=C/c1ccccc1O
inactive: [1] 14.9% | [2] -19.1% | [3] -0.3% | [4] 9.65% | [5] -7.85% | [6] 10.2%

CCN(CC)Cc1cc(OC(=O)c2cc(OC)c(OC)c(OC)c2)cc(C(=O)OC)c1
inactive: [1] 3.2% | [2] 3.7% | [3] -19.1% | [4] -32% | [5] 8.5% | [6] -10.3%

— PubChem BioAssay (NCI)
